What all share (assay): NCI-60 one-dose screen, 48 h (100 = growth as untreated, 0 = no growth, -100 = all killed)
Details in all cases: 10 µM unless noted

The test system of assay [1] is HCT-15 colon.
Assay [2] has as its system HT29 colon.
The subject of assay [3] is SNB-75 CNS.
The test system of assay [4] is SNB-19 CNS.
For assay [5], the system named is U251 CNS.
The subject of assay [6] is PC-3 prostate.
Assay [7] concerns SK-MEL-5 melanoma.
The subject of assay [8] is UACC-62 melanoma.
For assay [9], the system named is LOX IMVI melanoma.
For assay [10], the system named is SK-MEL-28 melanoma.
In assay [11] the test system is SK-MEL-2 melanoma.
For assay [12], the system named is EKVX NSCLC.
For assay [13], the system named is SN12C renal.
Assay [14] has as its system UO-31 renal.
In assay [15] the test system is TK-10 renal.
The subject of assay [16] is ACHN renal.
Assay [17] has as its system CAKI-1 renal.
In assay [18] the test system is A498 renal.
Assay [19] has as its system CCRF-CEM leukemia.
Assay [20] relates to MOLT-4 leukemia.

Compounds without any hit were thinned out: in the full panel of roughly 83,000, 20% have a hit.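 For each line, cells grew in 96-well plates with the test compound present at a single concentration for 48 hours.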 Unmarked numbers belong to inactive results. Calls of active or inactive are those of the source. The calls were made as follows: active = growth percent below 10; inactive = the rest.

With `C/C(=C(/c1ccc(Cl)cc1)c1ccc(OCCN2CCCC2)cc1)c1ccc(Cl)cc1`, the growth in assay [1] was 42.1%; in assay [2] it was 9.33% (active); in [3], 115%; in [4], 85.8%; in assay [5], 68.6%; in assay [6] it was 66.4%. Also, the growth in assay [7] was 82.4%; in assay [8], 93.9%; in assay [9], 78%; in assay [10] it was 92.8%; in assay [11], 93.9%; in assay [12], 90.7%. The growth is 85.5% in assay [13]; 65.7% in assay [14]; 94.6% in assay [15]; 104% in assay [16]; 88.5% in [17]; 97.9% in assay [18]. The growth in assay [19] is 61.7%; in assay [20] it was 62.9%.

For `CCN(CC)CCOc1ccc(C(=C(C)c2ccc(Cl)cc2)c2ccc(OCCN(CC)CC)cc2)cc1`, the growth in [1] is -76.9% (active); in assay [2], -74.8% (active); in [3], -92.6% (active); in [4], -81.8% (active); in [5], -81.6% (active); in assay [6] it was -59.3% (active). Further, the growth in [7] is -98% (active); in [8], -78.1% (active); in assay [9] it was -88.5% (active); in assay [10], -88.5% (active); in assay [11], -60.2% (active); in assay [12] it was 26.1%. For the same compound, the growth in assay [13] was -83.7% (active); in [14], -92.8% (active); in assay [15] it was -87.2% (active); in assay [16], -88.3% (active); in assay [17] it was -95.7% (active); in [18], 7.66% (active). The growth was -62.8% (active) in assay [19] and -64.2% (active) in assay [20].

Take `N#C/C(=C\c1ccc2ccccc2c1)c1cc2ccccc2[nH]1`: the growth in assay [1] is 22.5%; in [2] it was 10.9%; in assay [3] it was 35.6%; in [4], 43.8%; in [5], 27.8%; in assay [6] it was 33%. For the same compound, the growth in assay [7] was 35.3%; in assay [8], 32.2%; in [9] it was 32.3%; in assay [10] it was 55.3%; in assay [11] it was 43.5%; in [12], 55.3%. In addition, the growth was 49.8% in [13]; 49% in assay [14]; 75.6% in [15]; 50.4% in assay [16]; 38.1% in assay [17]; 33.7% in [18]. The values for the growth in assay [19] and in assay [20] were 18.5% and 29%, respectively.

Take `Oc1c(Cl)cc(Cl)c2ccc(Cn3cc(-c4cc(C(F)(F)F)cc(C(F)(F)F)c4)nn3)nc12`: the growth was 12.5% in [1]; 53.4% in assay [2]; 62.3% in [3]; 94% in [4]; 105% in assay [5]; 74.8% in [6]. The growth was 92.6% in [7]; 64.8% in [8]; -10.3% (active) in [9]; 46% in assay [10]; 89.9% in assay [11]; 80.9% in assay [12]. The growth in [13] is 65.4%; in [14], 57%; in assay [15] it was 96.7%; in [16], 11.4%; in [17], 13.8%; in assay [18], 103%. For the same compound, the growth in [19] was 4.83% (active); in [20], 2.95% (active).

As for `Cc1cc(=O)[nH]c2c(C#N)cnn12`, the growth was 107% in assay [1]; 104% in assay [2]; 100% in assay [3]; 98.1% in [4]; 102% in assay [5]; 107% in [6]. The growth in [7] was 99.4%; in assay [8] it was 90.7%; in [9], 101%; in assay [10], 105%; in [11], 102%; in assay [12] it was 97%. In addition, the growth in assay [13] is 97.4%; in [14], 83.8%; in assay [15], 101%; in assay [16] it was 98.8%; in [17] it was 93.6%; in assay [18], 93.1%. Also, the growth was 101% in assay [19] and 105% in [20].

For the compound `CN(CCn1sc(=O)n(Cc2ccccc2)c1=O)Cc1ccc2c(Cl)cc(Cl)c(O)c2n1`, the growth was 16.3% in assay [1]; 39.9% in [2]; 74.6% in assay [3]; 39.7% in [4]; 27% in [5]; 35.5% in [6]. The growth in assay [7] was 59.5%; in [8], 29.8%; in assay [9] it was 30.7%; in [10], 59.8%; in assay [11], 66.9%; in assay [12] it was 35.9%. Besides, the growth in assay [13] was 34.7%; in [14], -11.7% (active); in assay [15], 63.7%; in assay [16] it was 27.8%; in assay [17], 46.4%; in assay [18], 68.4%. For the same compound, the growth in [19] is 27.6%; in assay [20] it was 27.7%.

`O=C(Cc1ccccc1)Nc1nc(O)c(/C=C2\C(=O)C=Cc3ccccc32)s1`: the growth in [1] was 100%; in assay [2] it was 111%; in assay [3], 95.5%; in [4] it was 92.3%; in assay [5] it was 101%; in assay [6], 92.4%. Further, the growth in [7] is 103%; in assay [8] it was 94.6%; in assay [9], 97.6%; in [10], 114%; in assay [11], 110%; in assay [12], 95.6%. Besides, the growth was 101% in [13]; 78.2% in [14]; 150% in [15]; 101% in assay [16]; 85.3% in assay [17]; 66.8% in assay [18]. Moreover, the growth in assay [19] was 114%; in assay [20], 101%.

Consider `COc1ccc(C(=S)N2CCN(c3ccccc3Cl)CC2)cc1OC`, for which the growth in [1] was 95.2%; in assay [2], 102%; in assay [3] it was 85.6%; in assay [4] it was 85.3%; in [5], 102%; in assay [6], 90.3%. Further, the growth in [7] is 96.4%; in [8], 89.2%; in assay [9] it was 92.7%; in assay [10] it was 103%; in assay [11] it was 101%; in assay [12] it was 97.4%. Moreover, the growth in assay [13] was 100%; in [14], 104%; in assay [15], 108%; in [16] it was 97.2%; in [17] it was 91.8%; in assay [18], 94.6%. Besides, the growth in [19] was 123%; in [20], 76.4%.

For the compound `C#Cc1cccc(Nc2ncnc3ccc(-c4cncc(NS(C)(=O)=O)c4)cc23)c1`, the growth was 55.9% in assay [1]; 20.7% in [2]; 30.6% in assay [3]; 35.2% in assay [4]; 4.32% (active) in assay [5]; 26.8% in assay [6]. Also, the growth in [7] is -75.7% (active); in assay [8], 33.4%; in assay [9] it was 7.21% (active); in assay [10] it was 41.4%; in [11] it was -39.7% (active); in assay [12], 4.65% (active). In addition, the growth in assay [13] was 24.2%; in [14], 38.4%; in assay [15] it was -3.64% (active); in assay [16], 33.2%; in assay [17], 54.9%; in [18] it was -10.7% (active). In addition, the growth in assay [19] is 14%; in assay [20] it was -28.3% (active).

Regarding `C=CCc1c(O)c(C(=O)/C=C/c2ccc(Cl)cc2)c(OC)c2ccoc12`, the growth in [1] is 41.3%; in assay [2], 36.6%; in assay [3], 80.1%; in [4], 63.2%; in [5] it was 37.7%; in assay [6], 30.9%. For the same compound, the growth is 52.6% in assay [7]; 48.1% in [8]; 34.8% in [9]; 63.5% in [10]; 15.7% in [11]; 56.3% in [12]. Further, the growth in assay [13] is 57.2%; in [14], 51.4%; in [15], 57.2%; in assay [16] it was 55%; in assay [17], 19.5%; in assay [18] it was 46.9%. For the same compound, the values for the growth in [19] and in assay [20] were 21.4% and 15.3%, respectively.

With `CC1=Nc2cnc(Nc3ccc(OCCN4CCCC4)cc3)nc2Nc2ccccc21`, the growth in assay [1] was 33.9%; in [2], 60.9%; in assay [3], 20.1%; in [4] it was 91.1%; in [5] it was 80.9%; in [6], 61.7%. In addition, the growth in assay [7] is 71.6%; in assay [8] it was 84.3%; in assay [9], 52.2%; in assay [10], 94%; in assay [11], 55.9%; in assay [12], 75.1%. Further, the growth is 61.1% in [13]; 17.3% in [14]; 63.6% in assay [15]; 28.7% in assay [16]; 20.9% in assay [17]; -7.76% (active) in assay [18]. The growth was 86.3% in [19] and 34.5% in assay [20].

Take `C=CCn1c(SCC(=O)NCc2cc(C)c(O)c(C)c2)nc2ccc(Cl)cc2c1=O`: the growth in assay [1] was 95.6%; in assay [2], 102%; in [3], 67.5%; in assay [4] it was 99.7%; in assay [5], 102%; in [6] it was 96.1%. Moreover, the growth in assay [7] was 93.2%; in assay [8] it was 81.9%; in assay [9] it was 100%; in [10], 109%; in [11], 101%; in [12], 111%. Besides, the growth is 107% in [13]; 74.6% in assay [14]; 113% in assay [15]; 98.9% in assay [16]; 112% in assay [17]; 106% in assay [18]. Moreover, the results for the growth in assay [19] and in assay [20] were 86.3% and 81.6%, respectively.

Consider `CN(C)CCCC1(c2ccc(F)cc2)OCc2cc(-c3cccc4[nH]ccc34)ccc21` (stereo not given), for which the growth in [1] was 7.57% (active); in [2] it was -31.3% (active); in assay [3], 11.4%; in assay [4] it was 51.9%; in assay [5] it was -24.1% (active); in [6] it was 28.6%. For the same compound, the growth in [7] was -84.1% (active); in assay [8] it was 37.5%; in [9], -92.1% (active); in [10], -86% (active); in [11], 74.5%; in [12], 44.8%. Moreover, the growth in [13] was 48.3%; in [14] it was -9.8% (active); in assay [15], 58.5%; in assay [16], 9.24% (active); in assay [17], 6.71% (active); in [18] it was 72%. The growth in assay [19] was 16%; in [20] it was -8.64% (active).

For the compound `CNC(=O)c1cc(Oc2ccc3nc(NC(C)=O)sc3c2)ccn1`, the growth in assay [1] is 106%; in assay [2] it was 110%; in assay [3] it was 84.4%; in assay [4], 106%; in [5], 98.4%; in assay [6], 96.3%. Further, the growth in assay [7] was 101%; in assay [8], 98.8%; in [9], 93.2%; in [10] it was 105%; in [11] it was 94.9%; in [12], 97.8%. Also, the growth was 106% in assay [13]; 95% in [14]; 104% in assay [15]; 104% in [16]; 89.2% in assay [17]; 106% in [18]. Further, the growth in [19] was 94.7%; in [20] it was 90.4%.

The record behind these values is PubChem BioAssay (NCI).
